From the supplement of paper PMC10849652
The full data set covers some 8,800 targets. This sample favours those with a hit. About 0.5% of all pairs of compound and target were hits. A number with no mark means an inactive call.

Assays:
Test in all cases: log2 fold change, soluble protein after heating vs DMSO (PISA); higher = thermal stabilisation; K562 lysate, 10 uM; active = over 0.2 and 3.5 SD of the protein, either way, in both replicates (recomputed)
[1] = compound: C1=CC=C(C=C1)[C@H](COC2=CC3=C(C=C2)NC(=O)N3)NC(=O)C4=CC=CN(C4=O)CC5=CC(=C(C=C5)F)F
Method in brief: (§1)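 Soluble protein was defined as the supernatant remaining after 21,000xg for 90 min, following pooling of heated aliquots and adjustment to 0.5% NP-40 at 4°C. Before that, crude K562 extract at 1 mg/mL protein in PBS pH 7.4 with 1 mM MgCl2 was treated with 10 μM compound for 30 min and heated for 3 min across 48°C-58°C. Quantification used TMTpro 16plex LC-MS/MS with channel sums equalised, and values are log-two fold changes in thermal stability relative to solvent controls from duplicates.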

[2] = compound: CC1=C(SC2=C1C(=N[C@H](C3=NN=C(N32)C)CC(=O)N)C4=CC=C(C=C4)Cl)C
Method in brief: as §1

[3] = compound: CC1=C2C(=CC=C1)N=C(N(C2=O)C3=CC=CC=C3C)CN4C=NC5=C(N=CN=C54)N
Method in brief: as §1

[4] = compound: Cc1sc2c(c1C)C(c1ccc(Cl)cc1)=N[C@@H](CC(=O)OC(C)(C)C)c1nnc(C)n1-2
Method in brief: as §1

[5] = compound: c1ccc([C@@H]2C[C@H]2NC2CCNCC2)cc1
Method in brief: as §1

Chain of UniProt Q13362 (Q13362 whole entry, looked up): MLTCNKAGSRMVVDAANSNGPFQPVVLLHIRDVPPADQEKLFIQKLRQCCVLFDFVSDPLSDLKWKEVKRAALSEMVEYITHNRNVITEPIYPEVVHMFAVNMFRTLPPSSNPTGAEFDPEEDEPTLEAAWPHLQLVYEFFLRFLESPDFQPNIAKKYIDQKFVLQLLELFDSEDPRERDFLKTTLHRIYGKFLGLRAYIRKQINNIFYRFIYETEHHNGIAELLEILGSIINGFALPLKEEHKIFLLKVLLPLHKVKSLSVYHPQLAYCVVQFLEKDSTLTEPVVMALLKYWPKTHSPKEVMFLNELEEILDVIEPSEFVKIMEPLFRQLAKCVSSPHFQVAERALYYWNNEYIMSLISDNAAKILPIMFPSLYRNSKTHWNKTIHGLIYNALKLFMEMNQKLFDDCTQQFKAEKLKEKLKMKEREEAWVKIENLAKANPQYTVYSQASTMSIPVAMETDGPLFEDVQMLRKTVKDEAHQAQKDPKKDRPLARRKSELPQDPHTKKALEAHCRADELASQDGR
Chain of UniProt P14314 (P14314 whole entry, looked up): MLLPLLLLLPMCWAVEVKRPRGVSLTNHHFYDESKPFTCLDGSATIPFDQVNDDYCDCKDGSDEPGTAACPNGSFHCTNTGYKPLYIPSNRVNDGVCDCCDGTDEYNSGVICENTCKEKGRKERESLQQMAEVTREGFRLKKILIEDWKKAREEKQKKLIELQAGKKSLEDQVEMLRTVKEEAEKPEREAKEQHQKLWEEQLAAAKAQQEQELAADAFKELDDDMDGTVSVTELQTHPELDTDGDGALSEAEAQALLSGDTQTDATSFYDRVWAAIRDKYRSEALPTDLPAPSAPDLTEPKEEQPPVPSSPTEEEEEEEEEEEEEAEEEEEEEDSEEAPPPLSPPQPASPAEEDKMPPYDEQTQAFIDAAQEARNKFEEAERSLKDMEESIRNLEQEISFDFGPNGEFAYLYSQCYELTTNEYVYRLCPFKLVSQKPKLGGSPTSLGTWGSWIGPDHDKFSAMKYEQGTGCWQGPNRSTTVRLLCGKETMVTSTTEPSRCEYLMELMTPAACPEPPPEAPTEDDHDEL
Chain of UniProt Q9Y6I8 (Q9Y6I8 whole entry, looked up): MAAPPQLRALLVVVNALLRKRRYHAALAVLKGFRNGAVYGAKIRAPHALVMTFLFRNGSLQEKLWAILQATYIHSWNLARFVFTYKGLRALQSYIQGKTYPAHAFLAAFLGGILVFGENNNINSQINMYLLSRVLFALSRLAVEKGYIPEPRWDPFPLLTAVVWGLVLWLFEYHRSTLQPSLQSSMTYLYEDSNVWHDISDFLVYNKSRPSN
Chain of UniProt P42356 (P42356 whole entry, looked up): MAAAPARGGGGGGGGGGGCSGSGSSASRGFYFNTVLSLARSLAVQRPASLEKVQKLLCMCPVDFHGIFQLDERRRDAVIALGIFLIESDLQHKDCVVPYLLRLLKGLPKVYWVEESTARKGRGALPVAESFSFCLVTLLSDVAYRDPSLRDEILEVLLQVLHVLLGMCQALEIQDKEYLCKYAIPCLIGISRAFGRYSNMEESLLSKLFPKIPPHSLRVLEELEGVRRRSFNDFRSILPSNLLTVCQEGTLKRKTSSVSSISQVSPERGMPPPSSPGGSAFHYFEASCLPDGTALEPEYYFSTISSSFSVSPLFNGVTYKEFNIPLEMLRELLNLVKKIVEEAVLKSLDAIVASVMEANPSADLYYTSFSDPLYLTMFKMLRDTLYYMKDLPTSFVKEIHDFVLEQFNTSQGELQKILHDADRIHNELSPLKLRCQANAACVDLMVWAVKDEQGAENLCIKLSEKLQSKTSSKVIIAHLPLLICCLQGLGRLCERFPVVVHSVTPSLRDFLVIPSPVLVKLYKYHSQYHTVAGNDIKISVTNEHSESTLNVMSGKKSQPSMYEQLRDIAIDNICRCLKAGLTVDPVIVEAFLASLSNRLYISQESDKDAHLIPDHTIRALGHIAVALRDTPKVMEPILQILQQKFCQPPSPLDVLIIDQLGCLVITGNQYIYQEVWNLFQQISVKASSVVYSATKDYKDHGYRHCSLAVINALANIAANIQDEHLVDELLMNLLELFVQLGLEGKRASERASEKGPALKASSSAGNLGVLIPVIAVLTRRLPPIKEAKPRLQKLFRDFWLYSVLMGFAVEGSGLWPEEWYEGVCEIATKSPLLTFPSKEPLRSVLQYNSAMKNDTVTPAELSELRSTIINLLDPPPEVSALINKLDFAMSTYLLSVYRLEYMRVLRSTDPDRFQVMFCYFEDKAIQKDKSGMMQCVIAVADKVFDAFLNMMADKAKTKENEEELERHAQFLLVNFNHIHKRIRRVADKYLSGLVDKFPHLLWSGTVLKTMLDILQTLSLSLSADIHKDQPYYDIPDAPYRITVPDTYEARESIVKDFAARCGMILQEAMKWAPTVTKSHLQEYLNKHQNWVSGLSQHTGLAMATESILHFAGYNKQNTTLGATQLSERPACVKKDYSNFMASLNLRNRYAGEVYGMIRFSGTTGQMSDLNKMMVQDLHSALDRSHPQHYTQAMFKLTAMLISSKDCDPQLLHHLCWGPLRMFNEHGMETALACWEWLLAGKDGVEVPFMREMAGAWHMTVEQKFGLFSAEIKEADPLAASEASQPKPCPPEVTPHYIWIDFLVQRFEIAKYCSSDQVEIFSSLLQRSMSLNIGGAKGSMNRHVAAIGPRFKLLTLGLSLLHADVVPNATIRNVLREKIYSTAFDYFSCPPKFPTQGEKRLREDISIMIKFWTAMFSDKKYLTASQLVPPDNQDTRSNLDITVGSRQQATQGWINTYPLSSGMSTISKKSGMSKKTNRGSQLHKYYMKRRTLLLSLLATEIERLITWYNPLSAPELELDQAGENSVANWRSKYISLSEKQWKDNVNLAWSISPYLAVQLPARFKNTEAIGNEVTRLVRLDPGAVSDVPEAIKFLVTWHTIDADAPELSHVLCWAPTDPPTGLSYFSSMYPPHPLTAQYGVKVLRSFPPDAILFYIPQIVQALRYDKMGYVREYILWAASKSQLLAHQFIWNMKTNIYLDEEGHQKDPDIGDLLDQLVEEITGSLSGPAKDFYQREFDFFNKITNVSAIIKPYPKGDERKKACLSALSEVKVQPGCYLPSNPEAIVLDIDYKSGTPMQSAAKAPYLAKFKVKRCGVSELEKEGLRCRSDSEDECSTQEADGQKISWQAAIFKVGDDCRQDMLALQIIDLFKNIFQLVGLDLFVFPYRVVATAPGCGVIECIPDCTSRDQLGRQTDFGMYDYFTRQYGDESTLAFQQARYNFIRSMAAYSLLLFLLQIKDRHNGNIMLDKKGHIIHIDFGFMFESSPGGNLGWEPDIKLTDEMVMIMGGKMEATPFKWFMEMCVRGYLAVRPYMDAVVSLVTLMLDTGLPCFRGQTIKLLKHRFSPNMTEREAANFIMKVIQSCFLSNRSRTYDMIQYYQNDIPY
Chain of UniProt Q969Q6 (Q969Q6 whole entry, looked up): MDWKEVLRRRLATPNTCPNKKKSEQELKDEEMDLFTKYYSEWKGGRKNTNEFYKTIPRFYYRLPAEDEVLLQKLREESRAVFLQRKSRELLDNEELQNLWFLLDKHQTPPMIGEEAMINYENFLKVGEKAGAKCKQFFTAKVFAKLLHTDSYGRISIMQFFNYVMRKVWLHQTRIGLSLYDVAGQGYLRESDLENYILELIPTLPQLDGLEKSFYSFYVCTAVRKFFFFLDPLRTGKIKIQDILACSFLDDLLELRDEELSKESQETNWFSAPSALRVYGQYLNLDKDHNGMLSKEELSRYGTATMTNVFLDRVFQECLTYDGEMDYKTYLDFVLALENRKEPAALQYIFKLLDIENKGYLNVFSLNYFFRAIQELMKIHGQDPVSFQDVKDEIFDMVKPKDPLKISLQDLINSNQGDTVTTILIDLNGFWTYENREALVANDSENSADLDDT
Chain of UniProt O00329 (O00329 whole entry, looked up): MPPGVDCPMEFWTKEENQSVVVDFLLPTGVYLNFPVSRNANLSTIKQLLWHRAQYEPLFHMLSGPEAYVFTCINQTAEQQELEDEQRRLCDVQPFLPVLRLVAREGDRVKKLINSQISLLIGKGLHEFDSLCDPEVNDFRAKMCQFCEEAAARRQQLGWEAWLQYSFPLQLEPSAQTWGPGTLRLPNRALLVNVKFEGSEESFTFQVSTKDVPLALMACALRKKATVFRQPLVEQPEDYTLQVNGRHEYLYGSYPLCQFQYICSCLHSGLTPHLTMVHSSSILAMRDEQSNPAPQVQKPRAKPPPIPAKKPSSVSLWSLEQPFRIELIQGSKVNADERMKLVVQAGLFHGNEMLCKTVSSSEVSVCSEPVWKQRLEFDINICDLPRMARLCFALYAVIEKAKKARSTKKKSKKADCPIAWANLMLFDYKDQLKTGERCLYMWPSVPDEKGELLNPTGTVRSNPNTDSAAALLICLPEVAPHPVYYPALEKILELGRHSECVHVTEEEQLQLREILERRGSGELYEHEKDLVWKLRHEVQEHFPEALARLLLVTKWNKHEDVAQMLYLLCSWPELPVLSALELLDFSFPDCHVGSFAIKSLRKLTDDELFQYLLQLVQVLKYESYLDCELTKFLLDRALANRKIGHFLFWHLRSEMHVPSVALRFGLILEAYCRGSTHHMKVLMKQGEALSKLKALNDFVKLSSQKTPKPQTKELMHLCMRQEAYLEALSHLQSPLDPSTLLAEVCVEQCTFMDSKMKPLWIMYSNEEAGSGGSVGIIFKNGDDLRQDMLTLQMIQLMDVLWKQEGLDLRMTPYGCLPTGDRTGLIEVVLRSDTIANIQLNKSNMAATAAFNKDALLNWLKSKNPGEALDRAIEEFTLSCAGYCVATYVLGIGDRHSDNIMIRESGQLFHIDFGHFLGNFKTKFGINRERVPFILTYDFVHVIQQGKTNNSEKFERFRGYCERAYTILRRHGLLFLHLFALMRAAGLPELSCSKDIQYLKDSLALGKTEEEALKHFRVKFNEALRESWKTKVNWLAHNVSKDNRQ

Target	log2 fold change [1]	log2 fold change [2]	log2 fold change [3]	log2 fold change [4]	log2 fold change [5]
PPP2R5C isoform 5 (UniProt Q13362)	-0.068	0.011	-0.02	-0.024	0.071
PI4KA (UniProt P42356)	-0.08	-0.012	0.057	-0.019	-0.018
PIK3CD (UniProt O00329)	-0.053	0.075	0.443 (active)	-0.027	0.043
PRMT7 (UniProt Q9NVM4)	-0.002	-0.029	0.009	-0.039	0.014
PRPH isoform 2 (UniProt P41219)	0.002	-0.006	0.03	-0.059	0.119
PPP2R3C (UniProt Q969Q6)	-0.044	0.006	0.042	-0.052	0.059
PRKCSH isoform 2 (UniProt P14314)	0.084	-0.09	-0.067	-0.128	-0.33
PXMP4 (UniProt Q9Y6I8)	-0.096	-0.022	-0.026	-0.191	0.041
PRKCSH (UniProt K7ELL7)	0.045	-0.027	-0.157	-0.112	-0.048
